Compounds with a hit are over-represented: about 2.3% of the library has one in this group of screens.
CHO-K1 Ca antag = nonselective inhibitor or artifact in parental CHO-K1 cells. AID 602250. hit rate 0.6% among 360,000. ATP-induced calcium, Fluo-8 fluorescence. inhibition, % at 3 µM;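 active means inhibition above a per-plate cutoff, the plate's mean sample inhibition plus 3 SD, cut at about 24% in these data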;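 further: 0% = DMSO plus EC80 ATP and 100% = DMSO alone without ATP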
M1 ag parental = counter-screen for M1 agonists: effect in parental CHO-K1 cells. Fluo-8 calcium fluorescence; scaled to maximal ATP response, vehicle zero. activation, % at 3 µM. hit rate 0.48% among 360,000; in the data active means activation above about 15%;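 further: untransfected CHO-K1 host cells lacking M1 receptor as counterscreen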
M1 PAM = human M1 muscarinic receptor positive allosteric modulators, primary screen, CHO-K1 cells, Fluo-8 calcium fluorescence, 1536-well | Muscarinic acetylcholine receptor M1 (Homo sapiens), P11229 | CHO-K1 hM1, ACh EC20; 0% = ACh EC20, 100% = maximal ACh | activation, % at 3 µM | hit rate 0.088% among 360,000; in the data active means activation above about 19%, passing the limit was not always enough
Target sequence (P11229 whole entry, looked up): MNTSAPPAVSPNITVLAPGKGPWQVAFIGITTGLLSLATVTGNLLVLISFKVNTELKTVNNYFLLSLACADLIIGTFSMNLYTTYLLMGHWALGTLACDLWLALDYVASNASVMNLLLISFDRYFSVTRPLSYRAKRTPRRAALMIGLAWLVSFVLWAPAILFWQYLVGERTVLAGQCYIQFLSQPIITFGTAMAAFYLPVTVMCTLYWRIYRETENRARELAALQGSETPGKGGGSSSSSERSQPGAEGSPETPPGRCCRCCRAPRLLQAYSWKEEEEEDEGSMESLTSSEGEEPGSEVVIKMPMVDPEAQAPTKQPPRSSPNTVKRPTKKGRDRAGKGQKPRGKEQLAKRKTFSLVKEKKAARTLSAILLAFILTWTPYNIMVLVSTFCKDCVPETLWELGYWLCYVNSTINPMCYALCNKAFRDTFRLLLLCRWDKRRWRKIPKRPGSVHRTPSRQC
CHRM1 antagonist = human M1 muscarinic receptor antagonists, primary screen, CHO-K1 cells, Fluo-8 calcium fluorescence, 1536-well | CHO-K1 hM1, ACh EC80 antagonist | hit rate 1.3% among 360,000 | Muscarinic acetylcholine receptor M1 (Homo sapiens), P11229 | inhibition, % at 3 µM | AID 588852, 2011;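 active means percent inhibition above its own plate's cutoff, namely the mean of that plate's compound wells plus 3 SD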;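 further: peak over basal fluorescence ratio during 140 s after agonist addition; 0% = ACh EC80 plus DMSO and 100% = DMSO alone without agonist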
CHRM1 agonist = human M1 muscarinic receptor agonists, primary screen, Fluo-8 calcium fluorescence, CHO-K1 cells, HTS; activation, % at 3 µM; AID 588814, 2011; Muscarinic acetylcholine receptor M1 (Homo sapiens), P11229; CHO-K1 hM1, agonist mode; 0% DMSO, 100% acetylcholine EC100; hit rate 0.33% among 360,000;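 active means activation above the run's mean compound activation plus 3 SD, cut at about 16% in these data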;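 further: peak over basal fluorescence ratio within a 140 s kinetic read after compound addition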
CHO-K1 Ca PAM = nonselective calcium activators in parental CHO-K1 cells, primary screen, counter-screen for M1 PAM project, cell-based, Fluo-8 calcium fluorescence, full deck, 1536-well. ATP EC20; 0% at ATP EC20, 100% at ATP max. activation, % at 3 µM. hit rate 0.02% among 360,000. AID 602247, 2012;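 active means activation above the run cutoff, the mean activation of all test compounds plus 3 SD, cut at about 40% in these data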;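 further: peak over basal fluorescence ratio in a 140 s read after ATP addition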
* hit, by the source's call; / = no result given.

SMILES | CHO-K1 Ca antag | M1 ag parental | M1 PAM | CHRM1 antagonist | CHRM1 agonist | CHO-K1 Ca PAM
O=C(c1cc(-c2ccc(Cl)cc2Cl)on1)N1CCN(C(=O)c2ccco2)CC1 | 25* | -1 | 14 | -20 | 8 | -7
O=C(O)/C=C/C(=O)N1CCN(C(c2ccccc2)c2ccccc2)CC1 | -2 | 2 | -23 | 42* | -6 | 2
CC(C)CCC(CCN1CCCC1)c1ccc2c(c1)OCO2 (stereo not drawn) | -16 | 3 | -26 | 57* | -7 | 26
CC(C)(C)c1ccc(C(=O)N/C(=C\c2cccc([N+](=O)[O-])c2)C(=O)Nc2cccc(C(=O)O)c2)cc1 | 10 | 0 | 2 | 1 | 0 | -14
COc1cccc(NC(=O)C(c2ccccc2)N2CCCCC2)c1 (stereo not drawn) | -11 | 0 | -23 | 50* | -6 | 4
O=C(COc1ncnc2ccccc12)N1CCN(S(=O)(=O)c2ccc(Cl)cc2)CC1 | 63* | 0 | 6 | 6 | -3 | 0
COc1cc(C(C)=O)ccc1OCC(=O)Nc1ccc(S(=O)(=O)N2CCCCC2)cc1 | 4 | 4 | -13 | 3 | -3 | 3
CCCc1nnc(NC(=O)CCC(=O)N2CCN(Cc3ccc(OC)c(F)c3)CC2)s1 | -15 | 3 | -21 | 49* | -4 | -8
O=C(OCCN1CCCC1)C1(c2ccccc2)CCCC1 | -1 | 1 | -23 | 99* | -5 | 21
Cc1ccc(NC(=O)CCS(=O)(=O)c2cc3[nH]c(=O)c(=O)[nH]c3cc2C)cc1 | -16 | 1 | 11 | -13 | -2 | 8
O=c1cc(-c2ccccc2)nc(/C=C/c2ccccc2)[nH]1 | -2 | 17* | 10 | -6 | 10 | 17
C1CCN(C2CCN(c3nc4nonc4nc3N3CCSCC3)CC2)C1 | 8 | 0 | -24 | 27* | -10 | -5
CSc1ncnc2c1ncn2CCCNc1ccc(C)c(C)c1 | 18 | 1 | 9 | -5 | 2 | -7
N#Cc1ccc(CN2CCN(C(=O)CNC(=O)Cc3cccc4ccccc34)CC2)cc1 | -6 | 9 | -9 | 2 | 23* | 6
OC[C@@H]1CN(Cc2ccco2)C[C@H](n2cnc3c(N4CCN(c5ccccc5)CC4)ncnc32)O1 | 10 | 5 | -7 | 5 | 5 | -6
CN1C2CCC1CC(NC(=O)CSc1ccc(Cl)cc1)C2 (stereo not drawn) | -9 | 4 | -25 | 53* | -8 | 3
COc1ccccc1C1OCC(C)([N+](=O)[O-])CO1 (stereo not drawn) | -10 | 1 | 3 | -6 | 0 | 17
O=c1c2c(-c3ccc([N+](=O)[O-])cc3)ccnc2[nH]n1-c1ccccc1 | 7 | 0 | -3 | 10 | -4 | -10
COc1ccc(-c2c[n+]3c(n2-c2ccccc2)SCC3)cc1 | -6 | 0 | -23 | 62* | -9 | 11
CCOC(=O)C1CCCN(C(=O)c2cccc(S(=O)(=O)N(C)c3ccc(C)cc3)c2)C1 (stereo not drawn) | 2 | 1 | -13 | 37* | -1 | -5
Cc1cc(/C=C(\C#N)C(=O)Nc2ccc(F)cc2)c(C)n1-c1ccc(N2CCOCC2)c([N+](=O)[O-])c1 | -8 | 1 | 10 | -8 | -2 | 16
COc1ccc(CCNC(=O)c2ccc3ccccc3n2)cc1OC | 3 | 2 | 1 | -5 | -6 | 8
CC1CCCCC1NCC#CCOc1ccc(Cl)cc1 (stereo not drawn) | -12 | 2 | -23 | 63* | -6 | 18
O=c1ccc(-c2ccc(S(=O)(=O)Nc3ccccc3Cl)o2)n[nH]1 | -16 | 1 | 9 | -10 | -2 | 9
Cc1ccc(C)c(NC(=O)C(C)N2C(=O)c3ccccc3C2=O)c1 (stereo not drawn) | -2 | 0 | 10 | -15 | -3 | 19
SMILES | CHO-K1 Ca antag | M1 ag parental | M1 PAM | CHRM1 antagonist | CHRM1 agonist | CHO-K1 Ca PAM
O=C(Nc1ccccc1Cl)NC1CCCCCCC1 | 7 | 23* | -4 | 8 | 13 | -10
S=C(NCc1cccs1)Nc1cc(Cl)cc(Cl)c1 | 16 | 14 | -20 | 43* | 2 | 3
CC1=C(C(=O)N2CCCCCC2)CC(CC(=O)NCCc2ccccn2)C(=O)N1Cc1ccc(F)cc1 (stereo not drawn) | -13 | 0 | / | / | / | -1
CCN(c1ccccc1)S(=O)(=O)c1ccc(OC)c(NC(=O)Cn2cnc3c2c(=O)n(C)c(=O)n3C)c1 | -12 | 4 | 4 | -9 | -12 | 20
Cc1ccc(S(=O)(=O)NCc2ccc(C(=O)NCCN(Cc3ccccc3)C(C)C)cc2)cc1 | -6 | 6 | -23 | 68* | -6 | 8
COc1ccc(-c2nc3c(C)cc(Br)cn3c2Cc2cccc(Cl)c2)cc1OC | -7 | 1 | 1 | -31 | -4 | 6
CC1(C(=O)NS(=O)(=O)c2ccccc2)CCN1C(=O)Cc1cc(F)ccc1F (stereo not drawn) | 10 | 0 | -8 | 11 | -3 | -10
CCS(=O)(=O)c1ccc(O)c(NC(=O)Nc2cccc3ccccc23)c1 | -5 | 0 | 10 | -12 | -1 | 14
O=c1c2sccc2nc(SCc2cc(=O)n3cc(Cl)ccc3n2)n1-c1ccc(F)cc1 | -7 | 15* | -7 | 11 | -3 | 25
CCCN(CCC)C(=O)CC(c1ccccc1)c1ccc(C)cc1O (stereo not drawn) | -17 | -1 | -2 | 1 | -10 | 6
COc1ccc(S(=O)(=O)Nc2cc3c4c(c2)CC(=O)N4CCC3)cc1OC | 1 | 0 | 3 | -11 | -1 | -3
CCS(=O)(=O)N1Cc2ccccc2CC1C(=O)NCCc1c[nH]c2ccccc12 (stereo not drawn) | -7 | 2 | 2 | 1 | -1 | 10
NC(=NC(=O)c1ccccc1)N1CCN(C(c2ccccc2)c2ccccc2)CC1 | 0 | 0 | -1 | -3 | -4 | 6
Cc1ccc(C(=O)/C=C/c2cn(CC(O)CN3CCOCC3)c3ccccc23)cc1 (stereo not drawn) | 1 | 16* | 6 | 2 | -6 | 20
Cc1ccc(N(CC(=O)N2CC(=O)Nc3ccccc32)S(=O)(=O)c2ccc3c(c2)OCCO3)cc1 | 29* | 0 | 6 | -2 | -3 | -3
Cc1ccc(Nc2nc(-c3c(C)nc4ncccn34)cs2)cc1 | -13 | 5 | 5 | -9 | -4 | 23
Cc1ccc(/C=C2\SC(=S)N(NS(=O)(=O)c3ccc(C)cc3)C2=O)cc1 | 6 | 3 | 3 | -10 | -4 | 13
O=C(CN1CCN(c2ccc(F)cc2)CC1)N1N=CCC1c1ccccc1 (stereo not drawn) | -5 | 2 | 9 | 103* | -12 | 5
CCCNC(=O)c1ccc(N2CCC3(CC2)CC(c2ccccc2)=NO3)c(NC(=O)c2ccccc2)c1 | -3 | 2 | -22 | 32* | -8 | 9
COc1ccc(CN2C(=O)C(CC(=O)NCc3ccco3)CC(C(=O)N(C(C)C)C(C)C)=C2C)cc1 (stereo not drawn) | 6 | -1 | -6 | 9 | -6 | 1
O=C1/C(=C\c2cccnc2)Sc2ccccc21 | -3 | 1 | 16 | 3 | 19* | 13

Bioassay records: PubChem BioAssay, The Scripps Research Institute Molecular Screening Center
